Measurements: PubChem BioAssay AID1159580 (chemical genetic matrix, 2015)
The whole screen tested about 5,500 compounds, of which about 2,000 (36%) were called active. Roughly 18% stayed inconclusive and do not appear here. Rule as the data show it: active = normalized growth mostly below about 0.91 (no sharp cut-off); inconclusive = no clear call, values can overlap the other calls; inactive = mostly above about 0.92. The list shows a part of the results.

Assay: chemical genetic growth profiling, strain panel (AID 1159580);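 also: tested at 20 µM; growth read once vehicle control cultures reached saturation at 30 °C; 1 = growth at the plate median or of vehicle wells; lower values mean less growth of the strain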
Details: S. cerevisiae deletion strains, growth OD

Measured: normalized growth

NC(=NCCC[C@H](N)C(=O)O)N[N+](=O)[O-]
inactive: locus YAL013W, strain DEP1, hits give low values 0.99 | locus YAL021C, strain ccr4, hits give low values 1.02 | locus YAL026C, strain drs2, hits give low values 1.03 | locus YAL030W, strain snc1, hits give low values 1.02 | locus YBL061C, strain skt5, hits give low values 1.02 | locus YBR009C, strain hhf1, hits give low values 1.02 | locus YBR021W, strain FUR4, hits give low values 0.992 | locus YBR023C, strain chs3, hits give low values 1.02 | locus YBR171W, strain sec66, hits give low values 1.03 | locus YBR229C, strain ROT2, hits give low values 1 | locus YBR231C, strain swc5, hits give low values 1.02 | locus YBR279W, strain paf1, hits give low values 1.02 | locus YCL011C, strain gbp2, hits give low values 1.03 | locus YCL016C, strain dcc1, hits give low values 1.02 | locus YCL029C, strain bik1, hits give low values 0.994 | locus YCL069W, strain vba3, hits give low values 1.01 | locus YCR088W, strain abp1, hits give low values 1.03 | locus YDL005C, strain med2, hits give low values 1.03 | locus YDL035C, strain GPR1, hits give low values 1 | locus YDL040C, strain nat1, hits give low values 1.02 | locus YDL074C, strain BRE1, hits give low values 0.978 | locus YDL101C, strain DUN1, hits give low values 1 | locus YDL134C, strain PPH21, hits give low values 1.01 | locus YDL185W, strain tfp1, hits give low values 1.01 | locus YDL192W, strain arf1, hits give low values 1.01 | locus YDR001C, strain nth1, hits give low values 1.01 | locus YDR069C, strain doa4, hits give low values 1.03 | locus YDR101C, strain arx1, hits give low values 0.946 | locus YDR137W, strain rgp1, hits give low values 1.05 | locus YDR150W, strain NUM1, hits give low values 0.992 | locus YDR159W, strain sac3, hits give low values 0.991 | locus YDR162C, strain NBP2, hits give low values 1.02 | locus YDR195W, strain ref2 1.04 | locus YDR297W, strain sur2, hits give low values 1.02 | locus YDR318W, strain mcm21, hits give low values 1.01 | locus YDR334W, strain swr1, hits give low values 1.02 | locus YDR335W, strain msn5, hits give low values 1.03 | locus YDR388W, hits give low values 1.02 | locus YDR392W, strain spt3, hits give low values 1.03 | locus YDR502C, strain sam2, hits give low values 1.01 | locus YEL003W, strain gim4, hits give low values 1.02 | locus YEL037C, strain rad23, hits give low values 1.03 | locus YEL061C, strain CIN8 (second series), hits give low values 1.01 | locus YEL061C, strain CIN8, hits give low values 0.983 | locus YER015W, strain faa2, hits give low values 1.03 | locus YER016W, strain bim1, hits give low values 1.01 | locus YER110C, hits give low values 1.01 | locus YER111C, strain swi4, hits give low values 1.04 | locus YER155C, strain BEM2 (second series), hits give low values 1.06 | locus YER155C, strain BEM2, hits give low values 1 | locus YER167W, strain BCK2, hits give low values 0.998 | locus YFR010W, strain ubp6, hits give low values 1.03 | locus YGL078C, strain dbp3, hits give low values 1 | locus YGL086W, strain mad1, hits give low values 0.982 | locus YGL167C, strain pmr1, hits give low values 1.02 | locus YGL173C, strain kem1, hits give low values 1.02 | locus YGL227W, strain vid30, hits give low values 1.01 | locus YGL240W, strain doc1, hits give low values 1.04 | locus YGL248W, strain PDE1, hits give low values 1 | locus YGL253W, strain hxk2, hits give low values 1.02 | locus YGR078C, strain PAC10, hits give low values 0.972 | locus YGR135W, strain pre9, hits give low values 1.06 | locus YGR229C, strain SMI1, hits give low values 1.01 | locus YGR252W, strain gcn5, hits give low values 1.07 | locus YHR013C, strain ard1, hits give low values 1.05 | locus YHR027C, strain rpn1, hits give low values 1.02 | locus YHR030C, strain SLT2, hits give low values 0.994 | locus YHR079C, strain IRE1 (second series), hits give low values 1.01 | locus YHR094C, strain hxt1, hits give low values 1.01 | locus YHR129C, strain ARP1, hits give low values 1.01 | locus YHR142W, strain chs7, hits give low values 1.05 | locus YHR200W, strain rpn10, hits give low values 0.996 | locus YIL066C, strain RNR3, hits give low values 1.01 | locus YIL073C, strain SPO22, hits give low values 1.05 | locus YIL125W, strain kgd1, hits give low values 0.999 | locus YIR030C, strain dcg1, hits give low values 1.01 | locus YJL092W, strain hpr5, hits give low values 1.02 | locus YJL095W, strain BCK1 (second series), hits give low values 1.03 | locus YJL095W, strain BCK1, hits give low values 1 | locus YJL115W, strain asf1, hits give low values 1.04 | locus YJL129C, strain trk1, hits give low values 1.05 | locus YJL134W, strain LCB3, hits give low values 1 | locus YJL154C, strain vps35, hits give low values 1.02 | locus YJL164C, strain tpk1, hits give low values 1.02 | locus YJL166W, strain qcr8, hits give low values 1.03 | locus YJL168C, strain set2, hits give low values 0.999
